Assay results published in PubChem BioAssay (EPA / NIEHS).
“And” between values parts separate entries of the source, which are not always exact repeats. Equal values may be shown once. The source made the active and inactive calls. Rule for the calls: active = hit-call score of the fitted dose curve at least 0.9, where 1 is the maximum; inactive = score below 0.9.

Read-out: Urokinase-type plasminogen activator receptor (uPAR), PLAUR (gene 5329)
Test: BSK_4H_uPAR: BioMAP Diversity Plus: 4H Assay for Urokinase-type plasminogen activator receptor (uPAR) Biomarker Activity (AID 2283030)
Conditions: primary human endothelial cells (HUVEC); actives raise or lower the signal
Description: BSK_4H is a cell-based, multiplexed-readout assay that uses umbilical vein endothelium, a human vascular primary cell, with measurements taken at 24 hours after chemical dosing in a 96-well plate.BSK_4HAR is an assay component measured in the BSK_4H assay. It measures uPAR antibody related to regulation of gene expression using ELISA technology.Data from the assay component BSK_4HAR was analyzed into 1 assay endpoint. This assay endpoint, BSK_4HAR, was analyzed with bidirectional fitting relative to DMSO as the negative control and baseline of activity. Using a type of binding reporter, gain or loss-of-signal activity can be used to understand changes in the signaling as they relate to the gene PLAUR. Furthermore, this assay endpoint can be referred to as a primary readout, because this assay has produced multiple assay endpoints where this one serves a signaling function. To generalize the intended target to other relatable targets, this assay endpoint is annotated to the cytokine intended target family, where the subfamily is plasmogen activator.
The levels of cell surface (or secreted, indicated by the prefix "s") biomarker endpoints were measured by ELISA. Overt cytotoxicity to cells in confluent adherent cultures (all systems other than the BT system) was assessed by measuring total protein levels using sulforhodamine B (SRB) staining in parallel cultures at the time of biomarker measurements, indicated as SRB endpoints. For proliferation assays for adherent cell types, individual cell types are cultured at sub-confluence and relative cell numbers quantified by SRB staining at time points optimized for each system (48 h: 3C and CASM3C systems; 72 h: BT and HDF3CGF systems; 96 h: SAg system). SRB was performed by staining cells with 0.1% SRB after fixation with 10% TCA and reading wells at 560 nm.Viability and proliferation of PBMC (T cells) was quantified by Alamar Blue reduction for the SAg and BT systems. For PBMC viability (referred to as PBMC Cytotoxicity within the assay endpoint names), cells were plated (75,000/well in a 96-well plate) and then chemical samples added for 1 h before addition of activators, SEB and TSST-1 (20 ng/mL final concentration each). Cells were incubated for 90 h. Then, Alamar Blue (20 uL/well) (Invitrogen, Cat DAL1100) was added for 6 h, and the plates were read with a fluorescence microplate reader at 546/580 nm (excitation/emission). For PBMC proliferation, cells were plated and activated as above but incubated for only 16 h prior to addition of Alamar Blue. Plates were read after 6 h.

Compound | outcome | AC50
CCCCC(CC)CN1C(=O)C2C3C=CC(C3)C2C1=O (stereo not given) | inactive | 
COC(=O)c1c(Cl)nn(C)c1S(=O)(=O)NC(=O)Nc1nc(OC)cc(OC)n1 | inactive | 
OB(O)O | inactive | 
CCOC(=O)NCCOc1ccc(Oc2ccccc2)cc1 | inactive | 
CCOC(=O)COc1cc(-n2ncc(C(F)(F)F)c(C)c2=O)c(F)cc1Cl | inactive | 
CCCOC(=O)NCCCN(C)C | inactive | 
CC(=O)S[C@@H]1CC2=CC(=O)CC[C@]2(C)[C@H]2CC[C@@]3(C)[C@@H](CC[C@@]34CCC(=O)O4)[C@H]12 | inactive | 
CCOC(=O)C(C)Oc1ccc(Oc2cnc3cc(Cl)ccc3n2)cc1 (stereo not given) | inactive | 
CCCCCOC(=O)COc1cc(N2C(=O)C3=C(CCCC3)C2=O)c(F)cc1Cl | inactive | 
O=C(c1ccccc1)C1CCCCC1 | inactive | 
CN(C)C(=O)Nc1ccc(Cl)c(Cl)c1 | inactive | 
Cc1nn(C)c(Oc2ccccc2)c1C=NOCc1ccc(C(=O)OC(C)(C)C)cc1 |  | 30.6 µM (active)
COC(=O)c1ccccc1S(=O)(=O)NC(=O)Nc1nc(OC(F)F)cc(OC(F)F)n1 | inactive | 
C#C[C@]1(O)CC[C@H]2[C@@H]3CCC4=CC(=O)CC[C@@H]4[C@H]3CC[C@@]21CC | inactive | 
CCCCC(CC)COC(=O)c1ccccc1C(=O)O (stereo not given) | inactive | 
CCCCCCC(C)OC(=O)COc1nc(F)c(Cl)c(N)c1Cl (stereo not given) |  | 31.2 µM (active)
CC(=O)[C@H]1CC[C@H]2[C@@H]3CCC4=CC(=O)CC[C@]4(C)[C@H]3CC[C@]12C |  | 10 µM (active)
CCCCOC(=O)C(C)Oc1ccc(Oc2ccc(C(F)(F)F)cn2)cc1 (stereo not given) | inactive | 
CCN(CC)C(=O)c1cccc(C)c1 | inactive | 
O=C(Nc1ccc([N+](=O)[O-])cc1Cl)c1cc(Cl)ccc1O |  | 0.148 µM (active)

Compound | outcome | AC50
CCCCOC(=O)[C@@H](C)Oc1ccc(Oc2ccc(C(F)(F)F)cn2)cc1 | inactive | 
O=C(O)c1ccccc1 | inactive | 
c1ccc2[nH]c(-c3cscn3)nc2c1 | inactive | 
CC(C)(C)[C@@H](O)[C@@H](Cc1ccc(Cl)cc1)n1cncn1 | inactive | 
CCOC(=O)[C@H](C)Oc1ccc(Oc2nc3ccc(Cl)cc3o2)cc1 | inactive | 
CCCN(CCC)C(=O)SCC | inactive | 
COC(=O)c1ccc(CNS(C)(=O)=O)cc1S(=O)(=O)NC(=O)Nc1nc(OC)cc(OC)n1 | inactive | 
CC1(C)C(C=C(Cl)Cl)C1C(=O)OCc1cccc(Oc2ccccc2)c1 (stereo not given) | inactive | 
COC(=O)c1ccccc1C(=O)O | inactive | 
CCC(O)=C1C(=O)CC(C(=O)O)CC1=O (stereo not given) | inactive | 
COc1c(Cl)ccc(Cl)c1C(=O)O | inactive | 
N#CSCSc1nc2ccccc2s1 |  | 5.3 µM (active) and 6.65 µM (active)
CSC(=O)c1cccc2nnsc12 | inactive | 
COC(=O)c1ccc(I)cc1S(=O)(=O)NC(=O)Nc1nc(C)nc(OC)n1 | inactive | 
C[C@]12C[C@H](O)[C@H]3[C@@H](CCC4=CC(=O)CC[C@@]43C)[C@@H]1CC[C@@H]2C(=O)CO | inactive | 
O=C(c1ccc(O)cc1O)c1ccc(O)cc1O | inactive | 
C[C@]12CC[C@@H]3c4ccc(O)cc4C[C@@H](CCCCCCCCCS(=O)CCCC(F)(F)C(F)(F)F)[C@H]3[C@@H]1CC[C@@H]2O (stereo not given in full) |  | 12.4 µM (active)
CCOC(=O)C(C)Oc1ccc(Oc2nc3ccc(Cl)cc3o2)cc1 (stereo not given) | inactive | 
CCN(Cc1c(F)cccc1Cl)c1c([N+](=O)[O-])cc(C(F)(F)F)cc1[N+](=O)[O-] | inactive | 
CCCCOCCOCCOCc1cc2c(cc1CCC)OCO2 | inactive | 
